These results are taken from ChEMBL document CHEMBL4513216, “Probing the Open Global Health Chemical Diversity Library for Multistage-Active Starting Points for Next-Generation Antimalarials” (ACS Infect Dis, 2020).

The whole screen tested about 69,000 compounds, of which about 8,600 (12%) showed an effect of 50% or more. The list comes from a sample in which strong results are over-represented; it also holds similar structures and randomly drawn compounds.

For this experiment, the system named is Plasmodium berghei. The experiment can be described thus: Screen against P. berghei liver stage (PbLuc), transformed with Luciferase, at 10uM. It is filed as functional, HepG2. The conditions noted are these: tested at 10 uM.
On to `O=C(c1ccnnc1)N1CC[C@H]2C[C@H](c3ccncn3)O[C@@H]2C1`, for which the INHIBITION worked out at 25.2%.

Consider `O=C([C@H]1C[C@H]2OCC[C@H]2N(CC2CC2)C1)N1CCCCO1`, for which the INHIBITION was 29.9%. For the compound `Cc1ccc(CN2CCC3(CC(=O)N(c4cccc(F)c4)C3)C2)o1` (stereo not given), the INHIBITION worked out at 12%. Next, `CN1CC2(CCCN(c3cnccn3)C2)OC1=O` (stereo not given): 61%; `COc1cccc(F)c1-c1c[nH]c(C)n1`: 11.8%. Regarding `CCN(Cc1ccco1)C(C)c1nc(C(C)(C)C)no1` (stereo not given), the INHIBITION is given as 2.9%. As for `Nc1nccc(C2CCCCN2Cc2cccc(F)c2)n1` (stereo not given), the INHIBITION is on record as 52%. On to `Cc1cnc(N2CC[C@H]3[C@@H]2CCC(=O)N3c2cccnc2)nc1`, for which the INHIBITION is reported as 37.1%. Next, `Cc1cccc(NC(=O)C2CCCN2C(=O)c2ccco2)c1C` (stereo not given): 72.5%. Next, `COCc1ccc(CNc2cnn(C(C)(C)C)c(=O)c2Cl)cc1`: 54.7%; `CN(Cc1n[nH]c2c1CCCC2)c1nc(C2CC2)nc2c1CCNCC2`: 62.8%; `COCCCn1ccc(NC(=O)NCc2cccc(N(C)C)c2)n1`: 21.5%. Next, `COc1ccc(CN(C(=O)C2CCCOC2)c2ccncc2)cc1` (stereo not given): 66.3%. Regarding `COCCO[C@H]1CCN(C(=O)c2ccco2)[C@H]1Cc1cnn(C)c1`, the INHIBITION is -22.5%.

`COC(=O)c1ccoc1CN(C)Cc1ccccc1`: the INHIBITION is on record as 37.1%. Next, `Cc1nc(C)n(CC2CCCN2CCc2cccs2)n1` (stereo not given): 52%. Consider `CC1CCN(c2nccn3c(=O)[nH]nc23)CC1`, for which the INHIBITION came out at 16.8%.

As for `Cc1nc(N2C[C@@H](CN3CCCCC3)[C@@H](CO)C2)c2sccc2n1`, the INHIBITION turned out to be 46.4%. As for `CC(=O)N1CCC(C)(c2cc(C(=O)NCC3CC3)nc(C)n2)CC1`, the INHIBITION amounted to 9.075%. `Cc1nn(C)c(N2CCCN(C)CC2)c1CNC(=O)C(C)(C)C`: the INHIBITION is listed as -49.5%. To `O=C1CC[C@@H](CN(Cc2ccncc2)Cc2nc(CC3CC3)no2)N1` belongs 36.6%.

For the compound `N#CCc1ccc(NC(=O)N[C@H](CO)Cc2ccc(O)cc2)cc1`, the INHIBITION came out at 11.6%. Next, `Cc1nc(CCNC(=O)NCC(c2ccco2)N(C)C)cs1` (stereo not given): 55.6%.

In the case of `O=C(c1cccnc1)N1CC[C@H](OCC2CC2)[C@@H]1Cc1cccnc1`, the INHIBITION was determined as 34.8%. As for `CCC(O)CNc1ccc(-c2nc(CC(C)C)no2)cn1` (stereo not given), the INHIBITION is recorded as 1.79%. In the case of `CCN(Cc1nc(C)no1)C(=O)C1CC(=O)N(Cc2ccccn2)C1` (stereo not given), the INHIBITION is -14.1%. For `c1ccc(-c2cc(CN3C[C@H]4CC[C@@H](C3)N(CC3CCC3)C4)on2)cc1`, the INHIBITION turned out to be 86.8%.

As for `CCc1ncc2c(n1)CN(Cc1nc(-c3cccnc3)no1)CC2`, the INHIBITION is -10.6%.

Take `COCCNc1ccccc1CNC(=O)C1CCCOC1` (stereo not given): the INHIBITION was determined as 35.1%. To `COc1ccc(Oc2ncccc2NC(=O)N2CC[C@H](O)C2)cc1` belongs 16.3%. In the case of `CCCn1c(C)c(CC(=O)NC(C)CO)c2c1CC(C)(C)CC2=O` (stereo not given), the INHIBITION was 18.6%. Next, `COc1ccccc1-c1ncc(CN2CCC3(CCNCC3)CC2)cn1`: 25%; `O=C(c1ncn2c1CNS(=O)(=O)c1ccccc1-2)N1CCCCC1`: 7.24%. Next, `O=C(NCC(=O)N1CCN(c2ccccc2)CC1)c1sccc1C1CC1`: 92%; `CCNC(=O)C1CCN(Cn2nc(-c3ccc(F)cc3)oc2=O)CC1`: 30.6%. Next, `CCOc1ccc(C(=O)NCc2ccnc(N3CCCC3)c2)cn1`: 70.5%.

With `CCOc1ccc(CN2CCC(c3[nH]ncc3C)C2)cc1CO` (stereo not given), the INHIBITION was 14.65%. On to `Cc1nn(C)c(C)c1-c1cc(-c2cc(CC(=O)O)cs2)nc(N)c1C#N`, for which the INHIBITION was determined as 45.8%. To `Cc1ccc(CCC(=O)N2CCCC(c3cc(C(N)=O)[nH]n3)C2)cc1` (stereo not given) belongs 48.1%.

Consider `CCN(CC)C(=O)c1ccc(CNc2cncc(-n3cccn3)n2)cc1`, for which the INHIBITION turned out to be 29.4%. Next, `CCC(CNC(=O)Nc1cnn(CC)c1)N1CCc2ccccc2C1` (stereo not given): 7.67%. Next, `C[C@@H]1CN2C[C@H](O)CC2CN1Cc1ccc2nccnc2c1` (stereo not given in full): 28.5%; `Cc1nn(C)c(C)c1C1CCCN1C(=O)CCCNc1ncccn1` (stereo not given): -16%; `CN(C)C(=O)COCC1CN(Cc2ccsc2)Cc2nccn2C1` (stereo not given): 46.2%. As for `O=C(CC[C@@H]1CCCN2CCCC[C@H]12)NCCc1cc(O)ncn1`, the INHIBITION was 26.8%.

`COc1ccc(-c2nc(CN3CCCS3(=O)=O)co2)cc1`: the INHIBITION stood at -91.4%. Next, `Cn1cc(N2CC3(CCN(Cc4ccccc4)CC3)OCC2=O)cn1`: 14.1%. With `O=C(Nc1cccc2c1CCCC2)c1cccnc1N1CCCNCC1`, the INHIBITION worked out at 53%. Consider `CCS(=O)(=O)N1CCC(NC(=O)c2cc(C(C)C)ccc2O)CC1`, for which the INHIBITION came to -7.1%. Next, `CCN(Cc1ccccc1Cl)Cn1nc(C)c2c(C)onc2c1=O`: 40.2%; `Cc1cc(C2CCCN(CCC(=O)N3CCc4ccccc43)C2)n[nH]1` (stereo not given): 1.04%. In the case of `Cn1cccc1C(O)CNS(=O)(=O)c1ccccc1F` (stereo not given), the INHIBITION is 51%. Regarding `Cc1nc(C)n(CC2CCCN2Cc2nc(C)c3ccccc3n2)n1` (stereo not given), the INHIBITION was 17.4%. Next, `Cc1cc(N2CCC(Cc3cnccn3)C2)ncn1` (stereo not given): 2.55%; `CCCn1ccnc1CN1CCCC1c1cccc(-n2ccnc2)n1` (stereo not given): 42.4%; `CCN(CC)CC1CN(Cc2ccc(C)s2)Cc2nccn2C1` (stereo not given): -30.6%. For the compound `O=C(NCc1cccnc1)NCC(O)c1ccccc1C(F)(F)F` (stereo not given), the INHIBITION is given as 16.8%. To `Cc1ccc(CN(CCN(C)C)C(=O)Nc2cnn(C)c2)s1` belongs 46.4%. Turning to `Cc1cc(C)c2nc(CN3CC[C@@H](O)C3)cc(O)c2c1`, the INHIBITION is listed as 20.1%. Next, `Cc1noc(C2CN(Cc3ccc4c(c3)CCO4)C2)n1`: -5.01%; `CNC(=O)NC1CC2(CCNCC2)c2ccc(C)cc21` (stereo not given): 63%; `Cc1noc(C)c1CN(C)Cc1cnc(N2CCOCC2)nc1`: 39.4%.

`COc1c(CNCc2ccc(OCC(N)=O)cc2)c(C)nn1C`: the INHIBITION is listed as 35.9%.

For `CCC1=N[C@@]2(CC[C@@H]3CN(Cc4ccc(Cl)cc4)C[C@@H]32)C(=O)N1`, the INHIBITION stood at 35.3%. To `CN(CCC#N)C(=O)Cn1cnc2c(Br)cccc2c1=O` belongs 11.9%; to `Cc1cc(N2CCN(C(=O)CCc3scnc3C)CC2)nc(N)n1`, -6.72%.

`O=C(Nc1cc(C(F)(F)F)c[nH]c1=O)C1CCCCN1` (stereo not given): the INHIBITION worked out at -5.51%. In the case of `CCc1ccc(C2CC(=O)Nc3c2c(=O)n(C)c2ncnn32)cc1` (stereo not given), the INHIBITION is on record as 0.207%. Regarding `CNC(=O)CC1CC2(CCN(CC3CC3)CC2)Oc2ccccc21` (stereo not given), the INHIBITION came out at 44.5%.

On to `Cc1ccc(NC(=O)N2CC(C(=O)NC(C)C)C3(CCOCC3)C2)cc1` (stereo not given), for which the INHIBITION came to 80%. To `Cc1noc(OCc2ccc(C#N)cc2)n1` belongs 64.5%; to `Cc1ncncc1C(=O)NCCN1CCC(C)CC1`, -51.6%; to `CCCNC(=O)CCOc1cccc(F)c1`, 14.465%. For `c1ccc(OCCN2CCN(c3ncnc4[nH]ccc34)CC2)cc1`, the INHIBITION is 35.1%. To `CC(C)NC(=O)CC1COC2(CCN(Cc3ccsc3)CC2)C1` (stereo not given) belongs 13.7%. Next, `CN(Cc1ccc(C(=O)O)cc1)C(=O)c1sccc1OC(F)F`: 52.5%. Next, `CN(C)c1ncccc1CNS(=O)(=O)c1c(F)cccc1F`: 11.6%.

Take `O=C(NCC1CC1)c1cc2c(s1)CCN2C(=O)c1cccnc1`: the INHIBITION is on record as -26.1%.

`COc1c(CNCc2ccc(C(=O)NC3CC3)cc2)c(C)nn1C`: the INHIBITION was 13.5%. Take `O=C(c1cccnc1)N1CCOC(Cc2ccccc2Cl)C1` (stereo not given): the INHIBITION came to 0.55%.

`Cc1nc(-c2ccc(S(=O)(=O)N3CCCCC3)cc2)co1`: the INHIBITION was 6.09%.

For the compound `Cc1ccc(CNC2CCN(CCc3ccncc3)CC2)cc1C`, the INHIBITION amounted to 15.1%. To `CN(C)C(=O)COC[C@]12COC[C@H]1CN(Cc1ccco1)C2` belongs -3.33%; to `Cc1ccc(CN2CC[C@H]3OCC[C@@]3(C(=O)N3CCCO3)C2)s1`, 23.3%. To `Cn1ccnc1CN1CCC2(CC1)COCCN(S(C)(=O)=O)C2` belongs 36.5%; to `Cn1c(N)nnc1SCc1c(F)cccc1Br`, 55.4%; to `COCCC(Cc1cccc(Br)c1)C(=O)O` (stereo not given), 9%. As for `Cc1ccccc1OC1CCN(CC(=O)Nc2c(C)nn(C)c2C)CC1`, the INHIBITION is 52.5%. To `CC(C)CN1CCC2(CC1)CC(NS(C)(=O)=O)c1ccccc1O2` (stereo not given) belongs 6.55%.

As for `CCn1cc(CN2CCCC(c3[nH]ncc3-c3ccc(C)cc3)C2)cn1` (stereo not given), the INHIBITION worked out at 70.9%. On to `CCC(=O)NCC(CC)Oc1cccc(F)c1` (stereo not given), for which the INHIBITION is listed as 23%. To `CC(CO)NC(=O)c1ccc(NCc2cc(C#N)ccc2F)cc1` (stereo not given) belongs 26.8%; to `CC1(c2[nH]ncc2C(N)=O)CCN(c2ncccn2)CC1`, 26.3%. To `CC(NC(=O)NCCCc1n[nH]c(N)c1C#N)c1cccs1` (stereo not given) belongs 58.2%; to `Cc1nc(CN2CCc3ncnc(-c4ccccc4)c3CC2)cs1`, 6.6%; to `O=C(Cc1c(F)cccc1Cl)Nc1cc(N2CCOCC2)ncn1`, 30.9%. To `CCC[C@H]1CN(Cc2cncn2C)C[C@@H]1NC(=O)C1(COC)CCC1` belongs 28%; to `Cc1nccc(NCc2cncc3c2CCN(CC2CC2)C3)n1`, 84.7%.

For `CN1CCN(C(=O)C2CCCN(c3cccnn3)C2)CC1` (stereo not given), the INHIBITION came out at 42.4%. Turning to `CCC[C@H]1CN(c2nc(CO)cs2)C[C@@H]1NC(=O)C1(COC)CC1`, the INHIBITION is given as 69.7%.

Turning to `Cc1ncsc1CCN(C)C(=O)C(c1cccnc1)N1CCOCC1` (stereo not given), the INHIBITION is reported as 0.266%. Regarding `COCCOc1cccc(CNCC2CN(C)CCO2)c1` (stereo not given), the INHIBITION stood at 7.12%.

Take `Cc1ccc(C)c(NC(=O)Cn2nc(C)c(C#N)c2N)c1`: the INHIBITION amounted to 14.6%.

Regarding `CCc1cnc(CCNC(C)CC(=O)Nc2cccc(C)c2C)s1` (stereo not given), the INHIBITION is 15.6%.

With `O=C1CO[C@@H]2CN(CC3CCOC3)C[C@H]2N1Cc1cccc(F)c1` (stereo not given in full), the INHIBITION is reported as 27.6%.
